KCNQ2 enhance – potentiators of rat KCNQ2 potassium channel; CHO-K1 KCNQ2, FluxOR thallium flux fluorescence; active compounds read high; B-score at 10 µM; hit rate 0.54% among 310,000;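 active = fluorescence ratio B-score at least 3 SD of library B-scores, with initial fluorescence B-score within 3 of them, cut at about 5.3 in these data; same plate scores as AID 2156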;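 also: B-score of peak minus minimum over baseline fluorescence ratio after K+ and Tl+ stimulus; positive B-score means potentiation of KCNQ2 with more thallium influx and brighter signal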
Target sequence (O88943 whole entry, looked up): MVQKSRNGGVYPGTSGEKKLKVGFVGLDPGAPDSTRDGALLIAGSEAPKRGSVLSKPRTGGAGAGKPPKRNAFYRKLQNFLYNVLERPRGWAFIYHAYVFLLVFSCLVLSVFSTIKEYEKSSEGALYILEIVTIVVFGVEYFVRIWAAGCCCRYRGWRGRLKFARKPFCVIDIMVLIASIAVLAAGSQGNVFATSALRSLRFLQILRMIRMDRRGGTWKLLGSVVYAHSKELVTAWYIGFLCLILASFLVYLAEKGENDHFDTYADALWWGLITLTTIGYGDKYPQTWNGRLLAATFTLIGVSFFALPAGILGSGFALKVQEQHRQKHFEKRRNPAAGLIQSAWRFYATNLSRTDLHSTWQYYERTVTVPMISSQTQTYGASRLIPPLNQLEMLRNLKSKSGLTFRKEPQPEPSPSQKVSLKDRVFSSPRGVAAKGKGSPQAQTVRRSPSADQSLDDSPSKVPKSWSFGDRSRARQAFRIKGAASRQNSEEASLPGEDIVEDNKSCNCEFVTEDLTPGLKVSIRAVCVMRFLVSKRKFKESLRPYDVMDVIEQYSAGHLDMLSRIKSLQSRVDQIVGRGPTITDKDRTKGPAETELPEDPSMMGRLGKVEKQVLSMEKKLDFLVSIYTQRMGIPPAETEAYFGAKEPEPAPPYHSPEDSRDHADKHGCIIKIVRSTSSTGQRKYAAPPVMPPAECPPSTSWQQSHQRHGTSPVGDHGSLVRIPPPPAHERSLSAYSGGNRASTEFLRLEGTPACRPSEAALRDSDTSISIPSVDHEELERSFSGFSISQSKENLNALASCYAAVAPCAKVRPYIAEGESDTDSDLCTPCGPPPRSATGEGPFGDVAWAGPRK
KCNQ2 inh – rat KCNQ2 potassium channel inhibitors, primary screen, cell-based, CHO-K1, FluxOR thallium flux, B-score; Potassium voltage-gated channel subfamily KQT member 2 (Rattus norvegicus), O88943; 20 min; active compounds read low; B-score at 10 µM; hit rate 1.1% among 310,000;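 active = fluorescence ratio B-score at most minus 3 library SDs, with starting brightness B-score within 2 library SDs, cut at about -5.5 in these data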
Large screens that a line does not name were inactive. A selection: hits, their analogues and other compounds. The true share with any hit is near 1.6%.

COc1ccc(CN(C)C(=O)c2cc(-c3ccccc3)nc3ccc(C)cc23)c(OC)c1OC	KCNQ2 inh -5.7
Cc1nc(C(=O)Nc2cccc(Cl)c2Cl)nn1-c1cc(OC(C)C)c(Cl)cc1Cl	KCNQ2 inh -6.3
CCN1CCN(C(=O)CS(=O)Cc2nc(-c3cccc(C)c3)oc2C)CC1 (centres undefined)	none (no result: KCNQ2 enhance)
COc1ccc(C2/C=C\CN(C(=O)Nc3ccccc3-c3ccccc3)CC(=O)N2Cc2ccc(F)cc2)cc1 (centres undefined)	KCNQ2 inh -6.4
COc1ncnc2c1ncn2CC1COC(C)(C)O1 (centres undefined)	none (no result: KCNQ2 enhance)
CCOc1ccc(OCC)c(NC(=O)CSc2nnc(C3CC3)n2CC)c1	none
O=C(Nc1ccncc1)c1cc(-c2cccc(Br)c2)nc2ccccc12	none
CC(C)(C)c1cc(C(=O)Nc2ccc(F)cc2)n(Cc2ccc(F)cc2)n1	KCNQ2 inh -5.9
Cc1cccc(N2CCN(S(=O)(=O)c3c(C)[nH]c(C)c3C(=O)N3CCCC3)CC2)c1C	none (no result: KCNQ2 enhance)
CC/C(=N\NC(=O)c1ccc2c(c1)OCO2)C12CC3CC(CC(C3)C1)C2	none (no result: KCNQ2 enhance)
FC(F)(F)c1cccc(Cn2c3[n+](c4ccc(C(F)(F)F)cc42)CCCCC3)c1	none (no result: KCNQ2 enhance)
CN(C)C(=O)c1c2c(nc3ccccc13)CCCC2	none
Cc1ccc(C23CC4CC(CC(NC(=O)NCCN(C)C)(C4)C2)C3)cc1	none (no result: KCNQ2 enhance)
Cc1cc(C)n(-c2nc3ccccc3c(=O)n2OCCOc2ccccc2)n1	KCNQ2 inh -5.6
CC1CCN(c2oc(-c3ccccc3Cl)nc2C#N)CC1	none (no result: KCNQ2 enhance)
O=C(CCN1Cc2ccccc2C1)c1ccc2c(c1)OCCO2	KCNQ2 inh -5.9
CC1Sc2ccc(C(=O)Nc3ccccc3OC(F)F)cc2NC1=O (centres undefined)	none
Cc1ccc(N=Nc2ccc(O)c3ncccc23)cc1C	none
COc1cc(-c2cc(C(=O)Nc3cccc(C(C)=O)c3)c3ccccc3n2)cc(OC)c1OC	KCNQ2 inh -5.61
C=CCn1c(SCc2c(C)noc2C)nc2sc3c(c2c1=O)CCCC3	none (no result: KCNQ2 enhance)
CC(=O)NNc1nc2ccccc2s1	none
O=C1/C(=C/c2cccc3ccccc23)CCCc2ccccc21	KCNQ2 inh -6.64
CCOc1ccc(-c2nc(CSCC(=O)NC3CC3)c(C)o2)cc1	none
COc1cccc(-c2nc(CS(=O)(=O)CC(=O)NC3CCCC3)c(C)o2)c1	none (no result: KCNQ2 enhance)
CC(C)CC(C)NC(=O)c1ccc(C(F)(F)F)cc1 (centres undefined)	none
O=C(CSCc1ccccc1)NCCc1ccc(F)cc1	none
CCOC(=O)C1CCN(CC(C)(C)NS(=O)(=O)c2ccccc2)CC1	none
Cc1c(NC(=O)Nc2ccc(C#N)cc2)c(=O)n(-c2ccccc2)n1C	none (no result: KCNQ2 enhance)
CC1=Nc2ccc(Br)cc2C(c2ccccc2)N1CC(=O)NN (centres undefined)	none
CN1C(=O)[C@@H]2[C@H](C1=O)[C@@H]1C(=O)Nc3ccccc3C(=O)N1[C@@H]2c1cccc(Br)c1	none (no result: KCNQ2 enhance)
COc1ccc(N2CCOCC2)c(NC(=O)c2cc3ccccc3o2)c1	KCNQ2 inh -7.3
Oc1ccccc1-c1nc(NCCN2CCOCC2)c2ccccc2n1	KCNQ2 inh -8.2
CC(C)CC(=O)NC(=S)Nc1cc(C(F)(F)F)ccc1N1CCOCC1	none (no result: KCNQ2 enhance)
C/C(=C\C(=O)c1ccc(Cl)cc1)Nc1ccc(Br)cc1	KCNQ2 inh -5.95
COc1ccc(C(CNC(=O)c2oc3ccc(OC)cc3c2C)N2CCCC2)cc1 (centres undefined)	none (no result: KCNQ2 enhance)
CCOc1ccc(NC(=O)CCNC(=O)C2CCN(S(=O)(=O)c3ccccc3)CC2)cc1	none (no result: KCNQ2 enhance)
Cc1ccc(O)c(Nc2c3ccccc3nc3ccccc23)c1	KCNQ2 inh -5.6
CC(C)c1ccc(N2C(=O)CC(Sc3ncccn3)C2=O)cc1 (centres undefined)	none (no result: KCNQ2 enhance)
Cc1cc(C(=O)NCC(=O)OC(C(=O)Nc2cc(C(F)(F)F)ccc2Cl)c2ccccc2)ccc1[N+](=O)[O-] (centres undefined)	KCNQ2 inh -5.8
Cc1cc2oc(=O)cc(CN(C)Cc3cccc(F)c3)c2cc1C	none
O=C(OCC(=O)N1CCN(C(=O)c2ccco2)CC1)c1cc(-c2cccc(Br)c2)nc2ccccc12	KCNQ2 inh -7.01
Cc1ccc(-c2nnc(N3CCN(C(=O)c4cccs4)CC3)c3ccccc23)cc1	none (no result: KCNQ2 enhance)
CCOc1ccc(NC(=O)CN(C)S(=O)(=O)c2cccc3cccnc23)cc1	none
COc1cc(CC(=O)N(C)CC(=O)Nc2ccc(Cl)c(C(F)(F)F)c2)cc(OC)c1OC	none
COc1cccc(NC(=O)Cn2c3ccc(F)cc3c3nc4n(c(=O)c32)CCCS4)c1	none (no result: KCNQ2 enhance)
Clc1ccccc1Cn1c(/C=C/c2ccco2)nc2ccccc21	KCNQ2 inh -7
CCOC(=O)/C(C(=O)Nc1ccc(Cl)cc1Cl)=C1/NC(C)(C)Cc2ccccc21	KCNQ2 inh -6.3
COc1ccc(C(C(=O)NC2CCCC2)N(Cc2cccnc2)C(=O)c2snc(C(N)=O)c2N)cc1 (centres undefined)	none
c1ccc(-c2cncn2-c2ccccc2)cc1	none (no result: KCNQ2 enhance)
O=C(c1cccc(Cl)c1)N1CCC(c2nc3ccccc3[nH]2)CC1	none
CS(=O)(=O)Nc1ccc(C(=O)NCCSc2ccc(Cl)cc2)cc1	none (no result: KCNQ2 enhance)
O=C(C/C=N/OCc1c(Cl)cccc1Cl)c1ccc(Cl)cc1	KCNQ2 inh -7.38
O=C(CN(Cc1ccco1)C(=O)c1cccc(Cl)c1)Nc1c(Cl)cc(Cl)cc1Cl	KCNQ2 inh -5.74
CCCC1NC(C(=O)O)Cc2c1[nH]c1ccccc21 (centres undefined)	none (no result: KCNQ2 enhance)
CCCCn1c(N)c(N(CCOC)C(=O)c2cc(Cl)nc3ccccc23)c(=O)[nH]c1=O	none (no result: KCNQ2 enhance)
OCC[C@@H]1C[C@H](O)[C@@H](O)[C@@]2(OCCc3ccccc32)O1	none (no result: KCNQ2 enhance)
CCC1(c2ccccc2)C(=O)N(C(=O)OC(C)(C)C)N1C(=O)OC(C)(C)C (centres undefined)	KCNQ2 inh -6.53
Oc1ccc(Br)cc1-c1ccn[nH]1	KCNQ2 enhance 11.8
Cc1ccccc1CCNC(=O)Cn1ccc2cc(S(=O)(=O)N3CCCC3)ccc21	none
O=C(NCC(c1ccco1)N1CCc2ccccc21)C(=O)Nc1ccccc1F (centres undefined)	none (no result: KCNQ2 enhance)
NC(=O)C1CCN(C(=O)C2CCC(=O)N(C3CCCCCC3)C2)CC1 (centres undefined)	none (no result: KCNQ2 enhance)
CCCC1/C(=N/O)CC(c2ccccc2)NC1c1ccccc1 (centres undefined)	none (no result: KCNQ2 enhance)
COc1ccc(CCNC(=O)CSc2cccc3cccnc23)cc1OC	KCNQ2 inh -6.3
O=C(NNC(=S)Nc1ccccc1)c1cc(-c2cccnc2)nc2ccccc12	KCNQ2 inh -6.1
Oc1oc(-c2ccccc2)nc1/C=N/c1nccs1	none
COc1ccc(NC(=O)C(OC)c2ccccc2)cc1Cl (centres undefined)	none
CN(C1=C(NC(=O)c2ccc(Cl)cc2)C(=O)c2ccccc2C1=O)c1ccccc1	KCNQ2 inh -6.33
Cc1ccc(C(=O)Nc2cccc3ccccc23)cc1	none
CCOC(=O)c1c(N)sc2c(OCC)c(Br)ccc12	none
CCOc1ccc(OCCC(=O)OCC(=O)Nc2ccc(Cl)cn2)cc1	none
CCC(NC(=O)N(Cc1ccccc1)Cc1ccc2c(c1)OCO2)(C(F)(F)F)C(F)(F)F	KCNQ2 inh -8.1
Cn1c(SCC(=O)N2c3ccccc3CCc3ccccc32)nnc1-c1ccc(O)cc1	KCNQ2 inh -5.77
COc1ccccc1C(=O)NCCCNC(=O)c1cccnc1	none (no result: KCNQ2 enhance)
C/C(CC(=O)Nc1cc(C)ccn1)=N\NC(=O)C(=O)Nc1cccc(C)c1	KCNQ2 enhance 5.4
Cc1cccc(-n2cc(-c3ccccc3)c3c(N4CCOCC4)ncnc32)c1	KCNQ2 inh -6.7
CC(C)(C)n1nnnc1C(c1cccnc1)N1CCN(c2cccc(C(F)(F)F)c2)CC1 (centres undefined)	none
COC(=O)c1c(-c2ccc(Br)cc2)csc1NC(=O)Cc1ccc(OC)c(OC)c1	none (no result: KCNQ2 enhance)

Screening data deposited in PubChem BioAssay by Johns Hopkins Ion Channel Center.
